The source of these data is PubChem BioAssay (NCI).

About 83,000 compounds went through this panel and 20% of them were active in at least one assay; those are over-represented in the sample as a whole.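 Testing used 96-well plates and a 48-hour single-concentration exposure. Example: -40 means 40% of the starting cells died.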 The source made the active and inactive calls. How the source made its calls: active means growth percent below 10; inactive means the rest.

One experiment concerns NCI-H23 lung. Kind of experiment: NCI-60 one-dose screen, 48 h (100 = growth as untreated, 0 = no growth, -100 = all killed). The settings on record: 10 µM unless noted.
For the molecule `C[C@]12O[C@H](C[C@]1(O)CO)n1c3ccccc3c3c4c(c5c6ccccc6n2c5c31)CNC4=O`, the growth was -58.3% (active).

Turning to `CSc1nc2ncnc(SC)c2[nH]1`, the growth is 96.1% (inactive).

`CCc1nc2cc(/C=C/C(=O)NO)ccc2c(=O)n1CCc1ccc(OC)cc1`: the growth was 24.5% (inactive).

`COC(=O)[C@H](Cc1ccc(O)cc1)NC(=O)[C@@H](OC)[C@@H]1Cc2cc3cc(OC4CC(OC5CC(O)C(O)C(C)O5)C(O)C(C)O4)c(C)c(O)c3c(O)c2C(=O)[C@H]1OC1CC(OC2CC(OC3CC(C)(O)C(O)C(C)O3)C(O)C(C)O2)C(O)C(C)O1` (stereo partly drawn): the growth was -38.6% (active).

`Nc1ccc(S(=O)(=O)O)c2cc(S(=O)(=O)O)cc(O)c12`: the growth was 110% (inactive).

As for `COc1cc(-c2nc(C(=O)NCC(=O)O)nn2-c2ccc(Cl)cc2)cc(OC)c1OC`, the growth was 97.5% (inactive).

`Cc1ccc(NC(=O)c2ccc(CN3CC[C@H](N(C)C)C3)c(C(F)(F)F)c2)cc1Nc1nccc(-c2cncnc2)n1`: the growth is 13.2% (inactive).

As to `Cc1cc(Oc2ccccc2)ccc1Nc1ncnc2ccc(-c3cnc(Cl)c(NS(C)(=O)=O)c3)cc12`, the growth is 28.5% (inactive).

Regarding `COc1ccc(-n2c(=O)c3ccccc3n(Cc3ccc(C(=O)NO)cc3)c2=O)cc1`, the growth is -50.1% (active).

Take `N#CC1(C#N)C(c2cccs2)NC(c2cccs2)C1(C#N)C#N` (stereo not drawn): the growth was 95% (inactive).

For `CC(C)[C@@H]1CC[C@]2(CO2)[C@@H]2C(=O)OCC(C(=O)O)=C[C@H]21`, the growth was -18.4% (active).

Turning to `O=C(NO)c1ccc(Cn2c(=O)n(CCc3ccccc3)c(=O)c3ccccc32)cc1`, the growth is 8.96% (active).

Turning to `CNC(=O)c1cc(Oc2ccc(NC(=O)Nc3ccc(Cl)c(C(F)(F)F)c3)c(F)c2)ccn1`, the growth was -25.8% (active).

For `COc1cc2c3c(c1)nc(C)n3CCC2`, the growth was 98.4% (inactive).

For the molecule `Cc1sc2c(c1C)c(=O)nc1c(-c3nc4ccccc4s3)n[nH]n12`, the growth is 88.7% (inactive).

Consider `CC(=O)CC1CCCC1c1ccc2ccccc2c1` (stereo not drawn), for which the growth was 96.3% (inactive).

As for `CCn1cc(-c2ccnc3[nH]c(-c4cccc(CN(C)C)c4)cc23)c(-c2ccc(NC(=O)N(C)C)cc2)n1`, the growth was 17.6% (inactive).

Turning to `N[C@@H]1CCCN(c2c(/C=C3\SC(=O)NC3=O)cccc2-c2ccccc2)C1`, the growth is 66% (inactive).

For `Brc1ccc([I+]c2ccc(Br)cc2)cc1`, the growth was -9.33% (active).

Regarding `O=C(NC[C@H](O)CO)c1ccncc1Nc1ccc(I)cc1F`, the growth is 15.9% (inactive).

With `N#Cc1c(NC(=O)c2ccco2)[n+]([O-])c2cc(F)c(F)cc2[n+]1[O-]`, the growth is 82.7% (inactive).

Take `COc1cc2ncnc(Oc3cccc(NC(=O)Nc4cc(C(C)(C)C(F)(F)F)on4)c3)c2cc1OC`: the growth is 19.4% (inactive).

For `O=C(c1ccc(/C=C/c2n[nH]c3ccccc23)cc1)N1CCNCC1`, the growth was 24.8% (inactive).

On to `N#CC(C#N)=NO`, for which the growth is 92.7% (inactive).

With `CN1CCC(COc2cnc(-c3cccc(Cn4nc(-c5cccc(C#N)c5)ccc4=O)c3)nc2)CC1`, the growth was 62.5% (inactive).

On to `CC(C)OP(=O)(CCC(=O)c1c[nH]c2ccccc12)OC(C)C`, for which the growth is 96.8% (inactive).

On to `COc1cc(NCCN(CC(C)C)CC(C)C)c2ncc(C)cc2c1`, for which the growth was 42% (inactive).

As for `O=c1sn(-c2cccc3ccccc23)c(=O)n1Cc1ccccc1`, the growth is 100% (inactive).

On to `Cc1cc2c(F)c(Oc3ncnn4cc(OC[C@@H](C)OC(=O)[C@H](C)N)c(C)c34)ccc2[nH]1`, for which the growth is 27.6% (inactive).

Turning to `CCCCN1C(=O)c2cccc3c(-c4ccc5c(c4)ncn5C4CCCCC4)ccc(c23)C1=O`, the growth was 96% (inactive).

For the molecule `C=CC(=O)Nc1cc2c(Nc3ccc(F)c(Cl)c3)ncnc2cc1OCCCN1CCOCC1`, the growth was -54.4% (active).

Regarding `CCN(CC)CCCC(C)Nc1cc(-c2ccc(C(F)(F)F)cc2)c(C#N)c2nc3ccccc3n12` (stereo not drawn), the growth was 18.6% (inactive).

As for `C=CC(=O)Nc1cc(Nc2nccc(-c3cn(C)c4ccccc34)n2)c(OC)cc1N(C)CCN(C)C`, the growth was 8.43% (active).

For the molecule `O=C(Nc1cnn2ccc(N3CCC[C@@H]3c3cc(F)ccc3F)nc12)N1CC[C@H](O)C1`, the growth is 87.8% (inactive).

Turning to `S=C(NCc1ccc2c(c1)OCO2)N1CCN(c2ncnc3c2oc2ccccc23)CC1`, the growth was 44.1% (inactive).

As for `O=C(NOC[C@H](O)CO)c1ccc(F)c(F)c1Nc1ccc(I)cc1F`, the growth is 19.6% (inactive).

As for `CC(=O)Oc1ccccc1C(=O)N=C1[Se]CCN1C(=O)c1ccccc1OC(C)=O`, the growth was 0.294% (active).

As to `COC(=O)CCCNc1c(-c2c(O)c(O)cc3c(O)c(-c4c(C)cc5c(-c6nc7ccccn7c6NCCCC(=O)OC)c(O)c(O)cc5c4O)c(C)cc23)nc2ccccn12`, the growth is 6.48% (active).

Consider `O=C(CNc1nc(-c2ccc(Cl)cc2)cs1)Nc1ccc(-c2nc3ccccc3s2)cc1`, for which the growth is 87.6% (inactive).

Another experiment relates to NCI-H226 lung. Described as above. The settings on record: 10 µM unless noted.
On to `C[C@]12O[C@H](C[C@]1(O)CO)n1c3ccccc3c3c4c(c5c6ccccc6n2c5c31)CNC4=O`, for which the growth was -68.8% (active).

In the case of `CSc1nc2ncnc(SC)c2[nH]1`, the growth is 98.2% (inactive).

Turning to `CCc1nc2cc(/C=C/C(=O)NO)ccc2c(=O)n1CCc1ccc(OC)cc1`, the growth is 50% (inactive).

With `COC(=O)[C@H](Cc1ccc(O)cc1)NC(=O)[C@@H](OC)[C@@H]1Cc2cc3cc(OC4CC(OC5CC(O)C(O)C(C)O5)C(O)C(C)O4)c(C)c(O)c3c(O)c2C(=O)[C@H]1OC1CC(OC2CC(OC3CC(C)(O)C(O)C(C)O3)C(O)C(C)O2)C(O)C(C)O1` (stereo partly drawn), the growth is -17.6% (active).

On to `Nc1ccc(S(=O)(=O)O)c2cc(S(=O)(=O)O)cc(O)c12`, for which the growth is 105% (inactive).

As to `COc1cc(-c2nc(C(=O)NCC(=O)O)nn2-c2ccc(Cl)cc2)cc(OC)c1OC`, the growth was 87.1% (inactive).

In the case of `Cc1ccc(NC(=O)c2ccc(CN3CC[C@H](N(C)C)C3)c(C(F)(F)F)c2)cc1Nc1nccc(-c2cncnc2)n1`, the growth is 12.9% (inactive).

Take `Cc1cc(Oc2ccccc2)ccc1Nc1ncnc2ccc(-c3cnc(Cl)c(NS(C)(=O)=O)c3)cc12`: the growth was 36.9% (inactive).

On to `COc1ccc(-n2c(=O)c3ccccc3n(Cc3ccc(C(=O)NO)cc3)c2=O)cc1`, for which the growth was 31.8% (inactive).

With `N#CC1(C#N)C(c2cccs2)NC(c2cccs2)C1(C#N)C#N` (stereo not drawn), the growth is 102% (inactive).

`CC(C)[C@@H]1CC[C@]2(CO2)[C@@H]2C(=O)OCC(C(=O)O)=C[C@H]21`: the growth was 25.5% (inactive).

Take `O=C(NO)c1ccc(Cn2c(=O)n(CCc3ccccc3)c(=O)c3ccccc32)cc1`: the growth was 48.1% (inactive).

Consider `CNC(=O)c1cc(Oc2ccc(NC(=O)Nc3ccc(Cl)c(C(F)(F)F)c3)c(F)c2)ccn1`, for which the growth was -16.8% (active).

Consider `COc1cc2c3c(c1)nc(C)n3CCC2`, for which the growth is 91.1% (inactive).

On to `Cc1sc2c(c1C)c(=O)nc1c(-c3nc4ccccc4s3)n[nH]n12`, for which the growth was 87.4% (inactive).

As to `CC(=O)CC1CCCC1c1ccc2ccccc2c1` (stereo not drawn), the growth is 95.2% (inactive).

Turning to `CCn1cc(-c2ccnc3[nH]c(-c4cccc(CN(C)C)c4)cc23)c(-c2ccc(NC(=O)N(C)C)cc2)n1`, the growth is 32.3% (inactive).

For `N[C@@H]1CCCN(c2c(/C=C3\SC(=O)NC3=O)cccc2-c2ccccc2)C1`, the growth is 59.1% (inactive).

Turning to `Brc1ccc([I+]c2ccc(Br)cc2)cc1`, the growth is 45.9% (inactive).

For `O=C(NC[C@H](O)CO)c1ccncc1Nc1ccc(I)cc1F`, the growth was 50.2% (inactive).

Take `N#Cc1c(NC(=O)c2ccco2)[n+]([O-])c2cc(F)c(F)cc2[n+]1[O-]`: the growth was 103% (inactive).

Take `COc1cc2ncnc(Oc3cccc(NC(=O)Nc4cc(C(C)(C)C(F)(F)F)on4)c3)c2cc1OC`: the growth is 23.9% (inactive).

Consider `O=C(c1ccc(/C=C/c2n[nH]c3ccccc23)cc1)N1CCNCC1`, for which the growth is 3.94% (active).

Turning to `N#CC(C#N)=NO`, the growth is 94.6% (inactive).

Regarding `CN1CCC(COc2cnc(-c3cccc(Cn4nc(-c5cccc(C#N)c5)ccc4=O)c3)nc2)CC1`, the growth was 92.2% (inactive).

For the molecule `CC(C)OP(=O)(CCC(=O)c1c[nH]c2ccccc12)OC(C)C`, the growth is 94% (inactive).

As for `COc1cc(NCCN(CC(C)C)CC(C)C)c2ncc(C)cc2c1`, the growth was 90.5% (inactive).

Turning to `O=c1sn(-c2cccc3ccccc23)c(=O)n1Cc1ccccc1`, the growth was 96.8% (inactive).

In the case of `Cc1cc2c(F)c(Oc3ncnn4cc(OC[C@@H](C)OC(=O)[C@H](C)N)c(C)c34)ccc2[nH]1`, the growth was 50.2% (inactive).

Take `CCCCN1C(=O)c2cccc3c(-c4ccc5c(c4)ncn5C4CCCCC4)ccc(c23)C1=O`: the growth was 101% (inactive).

Regarding `C=CC(=O)Nc1cc2c(Nc3ccc(F)c(Cl)c3)ncnc2cc1OCCCN1CCOCC1`, the growth was 40.2% (inactive).

`CCN(CC)CCCC(C)Nc1cc(-c2ccc(C(F)(F)F)cc2)c(C#N)c2nc3ccccc3n12` (stereo not drawn): the growth was -39.6% (active).

In the case of `C=CC(=O)Nc1cc(Nc2nccc(-c3cn(C)c4ccccc34)n2)c(OC)cc1N(C)CCN(C)C`, the growth was -50.5% (active).

`O=C(Nc1cnn2ccc(N3CCC[C@@H]3c3cc(F)ccc3F)nc12)N1CC[C@H](O)C1`: the growth was 93.8% (inactive).

`S=C(NCc1ccc2c(c1)OCO2)N1CCN(c2ncnc3c2oc2ccccc23)CC1`: the growth was 28.7% (inactive).

With `O=C(NOC[C@H](O)CO)c1ccc(F)c(F)c1Nc1ccc(I)cc1F`, the growth was 49.5% (inactive).

As to `CC(=O)Oc1ccccc1C(=O)N=C1[Se]CCN1C(=O)c1ccccc1OC(C)=O`, the growth was -48.4% (active).

For the molecule `COC(=O)CCCNc1c(-c2c(O)c(O)cc3c(O)c(-c4c(C)cc5c(-c6nc7ccccn7c6NCCCC(=O)OC)c(O)c(O)cc5c4O)c(C)cc23)nc2ccccn12`, the growth was 64.8% (inactive).

Regarding `O=C(CNc1nc(-c2ccc(Cl)cc2)cs1)Nc1ccc(-c2nc3ccccc3s2)cc1`, the growth was 80.3% (inactive).
